The values below come from the supplement of paper PMC13380429.

Experiment [1] deals with Vero E6 infected with SARS-CoV-2. The experiment in a line: morphology score (similarity to uninfected cells); higher = more like uninfected cells. The note with it: 24 h.
Experiment [2] has the same test system. In words: SARS-CoV-2 infection rate relative to infected DMSO; higher = more infection, active = 60 or less. Particulars: 24 h.

Compound `COc1cc(OC)c(C(=O)CCCN2CCCC2)c(OC)c1` [buflomedil] (10 µM) yielded a morphology score in experiment [1] of 0.0545. In addition, the SARS-CoV-2 infection rate in experiment [2] is 102% (inactive).

Turning to `O=C1C2CCN(CC2)C1(CO)CO` (10 µM), the morphology score in experiment [1] worked out at 0.273. Besides, the SARS-CoV-2 infection rate in experiment [2] is 83.5% (inactive).

Take `C#Cc1cccc(Nc2ncnc3cc(OCCOC)c(OCCO)cc23)c1` (10 µM): the morphology score in experiment [1] was -0.0889. In addition, the SARS-CoV-2 infection rate in experiment [2] was 116% (inactive).

Compound `O=c1c(O)c(-c2ccc(O)cc2O)oc2cc(O)cc(O)c12` [morin] (10 µM) came in with a morphology score in experiment [1] of 0.0742. In experiment [2], the SARS-CoV-2 infection rate was 108% (inactive).

With `CCC[C@H](Nc1nc(-c2ccc(NC(=O)NCC)c(OC)c2)ncc1C)c1cccnc1` (10 µM), the morphology score in experiment [1] was -0.29. Moreover, the SARS-CoV-2 infection rate in experiment [2] was 116% (inactive).

`O=C(OOC(=O)c1ccccc1)c1ccccc1` [benzoyl-peroxide] (10 µM): the morphology score in experiment [1] is -0.0426. For the same compound, the SARS-CoV-2 infection rate in experiment [2] is 97.5% (inactive).

`CC(C)N(C[C@H]1O[C@@H](n2cnc3c(N)ncnc32)[C@H](O)[C@@H]1O)[C@H]1C[C@@H](CCc2nc3cc(C(C)(C)C)ccc3[nH]2)C1` (10 µM) displayed a morphology score in experiment [1] of 0.122. In addition, the SARS-CoV-2 infection rate in experiment [2] was 110% (inactive).

On to `NC[C@H](O)c1ccc(O)c(O)c1` [norepinephrine] (10 µM), for which the morphology score in experiment [1] was -0.067. Moreover, the SARS-CoV-2 infection rate in experiment [2] is 109% (inactive).

With `C[C@@]12CC[C@@H]3[C@@](CC[C@H]4[C@@]3(C)CCC[C@@]4(C)C(=O)O)(CC1=O)C2` [isosteviol] (10 µM), the morphology score in experiment [1] is 0.144. The SARS-CoV-2 infection rate in experiment [2] was 100% (inactive).

Take `Nc1ncnc2c1c(-c1cnc3[nH]ccc3c1)nn2C1CCCC1` (10 µM): in experiment [1], the morphology score is -0.0498. Moreover, the SARS-CoV-2 infection rate in experiment [2] was 114% (inactive).

`C=C[C@]1(C)C[C@@H](OC(=O)CS[C@@H]2C[C@H]3CC[C@@H](C2)N3C)[C@]2(C)[C@H](C)CC[C@]3(CCC(=O)[C@H]32)[C@@H](C)[C@@H]1O` [retapamulin] (10 µM) registered a morphology score in experiment [1] of 0.0286. The SARS-CoV-2 infection rate in experiment [2] was 109% (inactive).

Regarding `CCn1cc(C(=O)O)c(=O)c2cc(F)c(N3CCNCC3)nc21` [enoxacin] (10 µM), in experiment [1], the morphology score was determined as 0.124. In addition, in experiment [2], the SARS-CoV-2 infection rate was 105% (inactive).

On to `Oc1cccc(O)c1` [resorcinol] (10 µM), for which the morphology score in experiment [1] turned out to be 0.0503. The SARS-CoV-2 infection rate in experiment [2] was 110% (inactive).

Turning to `Cc1ccc(O)c(N=Nc2ccccc2)n1` (10 µM), the morphology score in experiment [1] was determined as 0.26. Besides, in experiment [2], the SARS-CoV-2 infection rate was 81% (inactive).

For `NC(Cc1ccc(I)cc1)C(=O)O` (stereo in doubt) [4-iodo-L-phenylalanine] (10 µM), in experiment [1], the morphology score worked out at 0.202. The SARS-CoV-2 infection rate in experiment [2] was 105% (inactive).

Take `Oc1nc(-c2ccc(C(F)(F)F)cc2)nc2c1CSCC2` (0.833333 µM): the morphology score in experiment [1] came out at 0.149. In experiment [2], the SARS-CoV-2 infection rate was 94% (inactive).

On to `N[C@H](C(=O)O)c1ccc(O)c(C(=O)O)c1` [3-carboxy-4-hydroxyphenylglycine-(S)] (10 µM), for which the morphology score in experiment [1] was determined as 0.115. Also, the SARS-CoV-2 infection rate in experiment [2] was 95% (inactive).

On to `Cc1cc(-c2ccc(/N=N/c3ccc4c(S(=O)(=O)O)cc(S(=O)(=O)O)c(N)c4c3O)c(C)c2)ccc1/N=N/c1ccc2c(S(=O)(=O)O)cc(S(=O)(=O)O)c(N)c2c1O` [evans-blue] (0.833333 µM), for which, in experiment [1], the morphology score is -0.0473. Also, in experiment [2], the SARS-CoV-2 infection rate was 110% (inactive).

Regarding `NC(=O)CN1CC(c2ccccc2)CC1=O` (configuration not stated) [phenylpiracetam] (10 µM), the morphology score in experiment [1] is 0.175. Further, in experiment [2], the SARS-CoV-2 infection rate is 94% (inactive).

In experiment [1], `Cc1c(C2CCN(CCc3ccccc3)CC2)noc1-c1ccc(Cl)cc1` (10 µM) had a morphology score of 0.195. The SARS-CoV-2 infection rate in experiment [2] is 84% (inactive).

Consider `CC1(C)OC[C@H](NC(=O)Nc2ccc(Br)cc2Br)[C@H](c2ccccc2)O1` (10 µM), for which the morphology score in experiment [1] is -0.142. Moreover, the SARS-CoV-2 infection rate in experiment [2] was 112% (inactive).

Turning to `Cc1cnc(C(=O)O)c[n+]1[O-]` [acipimox] (10 µM), the morphology score in experiment [1] came to 0.0683. Further, the SARS-CoV-2 infection rate in experiment [2] is 108% (inactive).

As for `CC(C)(C)c1cc(C(C)(C)C)c2c(c1)C(O)(C(F)(F)F)C(=O)O2` (racemic) (10 µM), the morphology score in experiment [1] turned out to be 0.239. The SARS-CoV-2 infection rate in experiment [2] is 95.5% (inactive).

In the case of `CCCNC(C)C(=O)Nc1c(C)csc1C(=O)OC` (configuration not stated) [articaine] (10 µM), the morphology score in experiment [1] was 0.0926. In addition, the SARS-CoV-2 infection rate in experiment [2] was 98% (inactive).

For the compound `Nc1c(-c2cccc(C(F)(F)F)c2)nsc1C(=O)O` [amflutizole] (10 µM), the morphology score in experiment [1] came to 0.00564. Further, the SARS-CoV-2 infection rate in experiment [2] was 108% (inactive).

In turn, `CC(C)(C)C(=O)OCC(=O)[C@H]1CC[C@H]2[C@@H]3CCC4=CC(=O)CC[C@]4(C)[C@H]3CC[C@]12C` [desoxycorticosterone-pivalate] (10 µM) displayed a morphology score in experiment [1] of 0.123. For the same compound, the SARS-CoV-2 infection rate in experiment [2] was 106% (inactive).

In experiment [1], `O=C(O)c1ccccc1C(=O)Nc1ccc(-c2ccccc2)cc1` [kartogenin] (10 µM) displayed a morphology score of 0.214. For the same compound, the SARS-CoV-2 infection rate in experiment [2] was 97.5% (inactive).

On to `NC(=O)c1cccnc1` [nicotinamide] (10 µM), for which the morphology score in experiment [1] turned out to be 0.026. Besides, the SARS-CoV-2 infection rate in experiment [2] was 108% (inactive).

In the case of `Cc1ccc(Cl)c(OCC(O)CNC(C)(C)C)c1` (configuration not stated) [bupranolol] (10 µM), the morphology score in experiment [1] was -0.00864. Also, the SARS-CoV-2 infection rate in experiment [2] is 111% (inactive).

Compound `CCN1CCCC1=O` [1-ethyl-2-pyrrolidone] (10 µM) gave a morphology score in experiment [1] of 0.128. Further, the SARS-CoV-2 infection rate in experiment [2] is 104% (inactive).

Consider `COC(=O)C1=C(C)N(C)C(C)=C(C(=O)OC)C1c1ccc(C(F)(F)F)cc1` (10 µM), for which the morphology score in experiment [1] is -0.13. Besides, the SARS-CoV-2 infection rate in experiment [2] was 114% (inactive).
